For 17 molecules, residual activity results are on record in ChEMBL document CHEMBL2218924, “A broad activity screen in support of a chemogenomic map for kinase signalling research and drug discovery” (Biochem J, 2013).

SMILES strings stand for the structures.

This assay deals with Serine/threonine-protein kinase 33 (Homo sapiens) (UniProt Q9BYT3). Particulars: at 10 µM.
Chain of Serine/threonine-protein kinase 33 (Homo sapiens) (Q9BYT3 whole entry, looked up): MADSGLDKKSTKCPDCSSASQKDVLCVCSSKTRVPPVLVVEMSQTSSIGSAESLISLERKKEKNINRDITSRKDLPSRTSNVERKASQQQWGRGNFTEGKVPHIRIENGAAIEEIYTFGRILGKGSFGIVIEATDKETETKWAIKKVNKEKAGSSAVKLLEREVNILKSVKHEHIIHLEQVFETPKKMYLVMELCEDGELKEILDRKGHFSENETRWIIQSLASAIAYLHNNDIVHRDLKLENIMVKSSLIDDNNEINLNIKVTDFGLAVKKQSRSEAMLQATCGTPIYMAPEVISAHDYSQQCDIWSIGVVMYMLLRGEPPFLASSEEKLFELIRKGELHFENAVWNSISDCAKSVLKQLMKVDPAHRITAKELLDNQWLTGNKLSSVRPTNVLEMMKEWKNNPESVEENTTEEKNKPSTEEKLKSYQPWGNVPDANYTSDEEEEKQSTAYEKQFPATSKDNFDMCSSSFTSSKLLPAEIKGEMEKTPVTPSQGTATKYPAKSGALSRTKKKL
Consider `Cc1cc(C)c(/C=C2\C(=O)Nc3ccccc32)[nH]1`, for which the residual activity turned out to be 47%.
For the molecule `N#Cc1c(NC(=O)c2cccc3ccccc23)sc2c1CCCC2`, the residual activity is 92%.
Take `O=C(NC(NC(=S)Nc1ccc(F)c([N+](=O)[O-])c1)C(Cl)(Cl)Cl)C(c1ccccc1)c1ccccc1` (configuration not stated): the residual activity turned out to be 91%.
The same measure for `Cn1c2ccccc2c2c3c(c4c5ccccc5n(CCC#N)c4c21)CNC3=O`: 14%; for `Nc1ncnc2c1cnn2-c1ccccc1`: 100%.
On to `CN(C)S(=O)(=O)c1ccc2c(c1)/C(=C/c1cc3c([nH]1)CCCC3)C(=O)N2`, for which the residual activity amounted to 93%.
On to `O=c1cc(N2CCOCC2)oc2c(-c3ccccc3)cccc12`, for which the residual activity came out at 78%.
To `O=C(CCCc1ccc(-c2ccccc2F)cc1)Nc1ccc(O)cc1` belongs 108%.
On to `O=C1Nc2ccccc2/C1=C\c1c(Cl)[nH]c2ccccc12`, for which the residual activity worked out at 85%.
For `COc1ccc(-c2cnc3c(-c4ccsc4)cnn3c2)cc1`, the residual activity worked out at 96%.
For `CC(C)[C@H](CO)Nc1nc(Nc2cc(N)cc(Cl)c2)c2ncn(C(C)C)c2n1`, the residual activity worked out at 62%.
Turning to `COc1cc2nccc(Oc3ccc(NC(=O)Nc4cc(C)on4)c(Cl)c3)c2cc1OC`, the residual activity stood at 73%.
The same measure for `O=C1NC(=O)C(c2cn(CCCn3ccnc3)c3ccccc23)=C1Nc1ccccc1`: 32%; for `O=C1Cc2c([nH]c3ccc(Br)cc23)-c2ccccc2N1`: 81%.
For `O=C(c1ccccc1)c1ccc(N2CCOCC2)cc1O`, the residual activity stood at 98%.
Turning to `O=C(Nc1nc2ccccc2n1CCN1CCOCC1)c1cccc([N+](=O)[O-])c1`, the residual activity was 88%.
As for `CCN1/C(=C/C(C)=O)Sc2ccc(OC)cc21`, the residual activity is 58%.
